Source: PubChem
Hits are enriched below; roughly 2.1% of the tested compounds scored in any of these assays.
CFTR F508del cor – CFTR F508del correction in bronchial cells. CFBE cells, YFP halide quenching; stimulated with forskolin plus potentiator P3; % fluorescence drop versus neutral controls. activity (quench increase), % at 7.58 µM. 350,000 tested, 0.36% active;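 active = mean added fluorescence quench of at least 8% versus neutral control, with both replicates also reaching 8%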;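 note: cells transiently co-express mutant CFTR-F508del with the halide-sensitive YFP; corrector assay measuring rescue of mutant channel to the surface after 24 h compound exposure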
ERAP1 HTS inh – ERAP1 (human) enzyme inhibition; recombinant ERAP1, Leu-AMC fluorescence, 60 min; inhibition, % at 10.7 µM; 340,000 tested, 0.15% active; AID 652197;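 active = mean replicate inhibition of at least 30%, or all replicates individually reaching that 30% level; inactive = mean below 30% and not every replicate reaching it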;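 note: 0% = neutral control wells and 100% = L-leucinethiol positive control wells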
PvdQ inh – blocks Pseudomonas aeruginosa PvdQ acylase activity; AID 488965; 340,000 tested, 0.063% active; purified PvdQ acylase, fluorescence plate reader; inhibition, % at 10 µM; in the data active = inhibition above about 30%, passing the limit was not always enough;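 note: 0% = vehicle neutral wells and 100% = reference inhibitor wells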
ARNT TACC3 PPI – disruptors of human ARNT/TACC3 interaction; AlphaScreen His-ARNT PAS-B/GST-TACC3 binding, luminescence; TACC3 fragment carries E629A point mutation; inhibition, % at 9.99 µM; 390,000 tested, 0.66% active; AID 623870;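 active = mean inhibition of replicates at least 50% and at least half of replicates each reaching 50%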;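 note: 0% = complete ARNT plus TACC3 wells and 100% = ARNT alone without TACC3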
Ecoli rRNA inh – selective bacterial rRNA inhibition in E. coli | 350,000 tested, 1.6% active | E. coli WT GFP vs humanized-ribosome RFP mutants, fluorescence, 24 h; active compounds read low; DMSO median 0, no signal -100 | GFP signal change (wild-type ribosome), % (no concentration beside the values) | AID 720706;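 active = significant combined selectivity score with lowered wild-type GFP, culture density cut under 30%, mutant RFP and density less affected; inactive = any of these conditions unmet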
Active calls of the source: *; x = not tested or not shown.

SMILES | CFTR F508del cor | ERAP1 HTS inh | PvdQ inh | ARNT TACC3 PPI | Ecoli rRNA inh
O=C(Nc1ccc2c(c1)[C@H]1C[C@@H](CC(=O)N3CCOCC3)O[C@@H](CO)[C@H]1O2)c1ccc2c(c1)OCO2 | 1.2 | x | x | 6.4 | -0.4
C[C@@H]1CCCCO[C@H](CN(C)Cc2ccc(Cl)c(Cl)c2)[C@H](C)CN([C@@H](C)CO)C(=O)c2cc(NC(=O)Nc3ccc(F)cc3)ccc2O1 | -1.2 | 4.7 | x | 15.1 | 6.1
Oc1[nH]c2ccccc2c1N=Nc1nc(Nc2ccccc2)nc(N2CCOCC2)n1 | -7.5 | 70.2* | -2.6 | -5.0 | 19.4
C[C@@H]1CN([C@@H](C)CO)C(=O)c2cc(-c3ccccc3)cnc2O[C@@H]1CN(C)C(=O)Nc1ccccc1F | 3.7 | -8.7 | x | -2.8 | -1.2
C=CCn1c(Cc2csc(N)n2)nnc1SCC(=O)OCC | -2.0 | -2.7 | -13.0 | 46.1* | 6.3
O=S(=O)(Nc1cccc(-c2ccc(N3CCCCCC3)nn2)c1)c1cccc(F)c1 | 0.1 | -0.1 | -8.0 | 1.6 | -7.8
CC(C)(C)c1ccc(S(=O)(=O)NCc2ccccn2)cc1 | 0.3 | -4.7 | -17.9 | -2.1 | 1.7
O=C(CN1CCOCC1)N1CCCCN2[C@H](CO)[C@H](c3ccc(/C=C/c4ccccc4)cc3)[C@@H]2C1 | -1.8 | 5.2 | x | -2.1 | 1.9
C[C@@H]1CN([C@@H](C)CO)C(=O)c2cc(NC(=O)Nc3cccc4ccccc34)ccc2O[C@@H](C)CCCCO[C@@H]1CN(C)Cc1ccc2c(c1)OCO2 | 8.8* | x | x | 1.6 | -3.6
CCCCNc1c(-c2ccc(SC(C)CC)c(OC)c2)nc2ccc(Cl)cn12 (stereo not given) | -2.2 | -1.6 | -11.1 | -4.9 | -8.0
CC(=O)Nc1ccc(/C(C)=N/NC(=O)c2ccc(COc3ccccc3Cl)o2)cc1 | 1.2 | x | -2.1 | -12.7 | -29.9*
CC(C(=O)Nc1ccc(O)cc1)c1cccc(C(=O)c2ccccc2)c1 (stereo not given) | -0.9 | -3.5 | 0.0 | x | -36.8*
CCOc1cc(/C=C\[N+](=O)[O-])ccc1OCC(=O)N1CCOCC1 | 1.1 | 1.8 | -6.7 | -13.7 | 1.4
O=[N+]([O-])c1ccc(C[n+]2cc(-c3ccc(Cl)c(Cl)c3)n3c2CCCCC3)cc1 | 3.7 | 7.6 | 4.7 | 0.9 | -49.0*
Cc1c(Cl)cccc1NC(=O)C1CC(=O)N(C2CCCC2)C1 (stereo not given) | 13.1* | -10.3 | 4.7 | 10.0 | 0.7
Cc1cccc(N2CCN(C(=O)CNC(=O)c3cccc([N+](=O)[O-])c3)CC2)c1C | 1.5 | 1.5 | 5.9 | -2.8 | -19.0*
Nc1nn(-c2ccccc2)c(N)c1N=Nc1ccccc1 | x | x | -5.4 | 16.5 | x
COC(=O)[C@@H]1[C@@H](CO)[C@@H]2Cn3c(ccc(C4=CCCCC4)c3=O)[C@@H]2N1C(=O)C1CCC1 | 1.1 | 2.3 | x | 6.7 | -1.9
CCOC(=O)[C@]12CCCC=C1N(Cc1cccc3ccccc13)C(=O)[C@H](CC(=O)NCc1cccc(C(F)(F)F)c1)C2 | 11.2* | 0.6 | x | x | x
COCCN(Cc1cc2cc3c(cc2nc1Cl)OCO3)C(=O)Nc1ccc(F)cc1 | 1.5 | 0.0 | -5.8 | -9.1 | -26.6*
COCCN=c1scc(-c2ccc3c(c2)NC(=O)CO3)n1/N=C(\C)c1ccc(O)cc1 | -2.3 | x | 0.3 | 1.9 | -9.9
Cc1cc(NC(=O)CSc2ncc(CO)n2Cc2ccc(F)cc2)no1 | 3.2 | -1.5 | -6.1 | -5.4 | 8.1
CNC(=O)c1ccsc1NC(=O)c1ccc(Cl)s1 | -1.2 | 3.1 | 6.8 | -3.4 | -28.4*
CSc1cccc(NC(=O)CCCNC(=O)c2ccc(Cl)cc2)c1 | -1.7 | 51.1* | -14.1 | -8.8 | -6.9
O=C1C=CC(=O)N1c1ccccc1N1C(=O)C=CC1=O | -3.6 | 58.1* | -23.2 | -1.6 | 36.1
SMILES | CFTR F508del cor | ERAP1 HTS inh | PvdQ inh | ARNT TACC3 PPI | Ecoli rRNA inh
Cc1ccc(N=C2NC(=O)/C(=C\c3ccco3)S2)cc1 | x | x | -9.5 | 3.0 | x
Cc1cccc(S(=O)(=O)N2CC[C@@H]3[C@H](CO)N(C)c4ccc(C#Cc5ccc(F)cc5)cc4[C@@H]32)c1 | 4.1 | x | x | 48.0* | x
C[C@@H]1CN([C@H](C)CO)C(=O)c2cc(-c3cccc(C#N)c3)cnc2O[C@@H]1CN(C)C(=O)c1cnccn1 | -0.8 | x | x | -8.8 | 0.6
CCN(c1ccc(OCC(=O)OCC(=O)c2c(N)n(C)c(=O)n(C)c2=O)cc1)S(=O)(=O)c1ccccc1 | 1.4 | -0.8 | -6.6 | -2.1 | -15.0*
Clc1cccc(CN2CCCCCC2)c1 | 1.1 | 0.9 | -7.7 | -11.3 | 1.5
CO[C@@H]1CN(C)C(=O)c2ccc(NS(=O)(=O)c3cccc(F)c3)cc2OC[C@@H](C)NC[C@H]1C | 0.0 | 0.9 | x | 1.1 | -0.2
O=C(N=Nc1c(O)[nH]c2ccc(Br)cc12)c1ccccc1-n1cccc1 | 13.2* | -1.3 | 0.4 | -3.3 | -29.0*
CC(=O)c1ccc(Nc2nc(=O)c3cccnc3s2)cc1 | x | x | 2.9 | -1.9 | x
c1ccc(COc2cccc(-c3cc4nc(NCc5cccs5)ccn4n3)c2)cc1 | -0.3 | 0.8 | x | x | -28.1*
COc1cccc(/C=N/NC(=O)C(=O)Nc2ccccc2OC(F)(F)C(F)F)c1O | 15.0* | 1.2 | -1.5 | 2.6 | -31.7
CCOc1cc(/C=C/c2nc3cc(C)c(C)cc3s2)ccc1OCC(=O)N1CCOCC1 | x | 36.5* | -4.2 | -8.5 | -5.3
CCN1CCN(CCCNC(=O)c2cc3c(s2)-c2ccccc2OC3)CC1 | 1.3 | 54.0* | -32.0 | -1.1 | -6.8
O=C(Nc1ccccc1)N1C[C@H]2[C@@H](c3ccccc31)[C@@H](CO)N2C(=O)c1ccccn1 | 0.8 | 3.9 | x | 13.3 | 2.6
Cc1ncc(CO)c(/C=N/Nc2ccc(C(F)(F)F)cn2)c1O | 12.3* | -2.6 | -0.5 | 71.7* | -6.7
O=C1c2ccccc2-c2onc3c(N4CCN(CCO)CC4)cc(N4CCN(C(=O)c5ccco5)CC4)c1c23 | -1.0 | 2.6 | 0.7 | 13.8 | -11.2
C[C@@H]1CN([C@@H](C)CO)C(=O)c2cc(C#CC3(O)CCCC3)cnc2O[C@@H]1CN(C)C(=O)Cc1cccnc1 | 0.7 | -3.7 | x | -10.1 | 2.5
COc1ccccc1/C=N/NC(=O)c1cccc(OC(F)(F)C(F)F)c1 | x | 0.3 | -13.3 | -5.6 | 5.3
CCc1ccc(C(=O)COC(=O)CNC(=O)c2ccc(Br)o2)cc1 | -1.1 | 2.0 | -16.6 | 3.2 | -21.9*
COc1ccccc1NC(=O)N[C@H]1CC[C@H](CCNS(=O)(=O)c2ccc(C)cc2)O[C@H]1CO | 0.3 | -0.4 | x | x | -5.1
Cc1cc(C)n(/N=C/c2ccccc2O)c(=O)c1 | 0.1 | -1.8 | -6.2 | -2.5 | 14.5
C[C@@H]1CN([C@H](C)CO)C(=O)c2cc(NC(=O)C3CCCCC3)ccc2O[C@@H](C)CCCCO[C@@H]1CN(C)C(=O)Nc1cccc2ccccc12 | -3.8 | -0.7 | x | -4.2 | 0.1
C=CCN=c1scc(-c2ccco2)n1/N=C/c1ccc(O)c(O)c1O | 0.5 | -2.5 | -7.6 | 49.3* | -0.1
COCC#Cc1ccc([C@@H]2[C@H]3CN(C(=O)Nc4ccc(F)cc4)CC(=O)N3[C@H]2CO)cc1 | 1.5 | 1.1 | x | x | -4.5
C=C(C)Cn1c2ccc(NC(=S)NCc3ccccc3F)cc2c(=O)n1C | -0.2 | -0.4 | x | x | -23.2*
C[C@@H]1CN([C@H](C)CO)C(=O)c2cc(NC(=O)C3CC3)ccc2O[C@H]1CN(C)C(=O)Nc1ccc(C(F)(F)F)cc1 | 0.6 | -0.6 | x | -3.1 | -7.4
Cc1nc2cc(NC(=O)C3COc4ccccc4O3)ccc2s1 (stereo not given) | -0.1 | 90.4* | -0.5 | -1.2 | x
